“And” between values parts separate entries of the source, which are not always exact repeats. Equal values may be shown once. Inconclusive results are not listed. The source made the active and inactive calls. Unless noted, calls come from the whole dose curve; as a rule, active = well fitted curve in the direction sought with a large enough effect in the repeat runs; inconclusive = weak or mixed curves; inactive = no such curve, though single readings can be large; an effect the other way counts as inactive or inconclusive.
How the values were obtained:
[1] = qHTS assay to identify small molecule agonists of the vitamin D receptor (VDR) signaling pathway - cell viability counter screen (AID 743224); note: series mostly up to about 63 µM; nearly all actives have a fitted effect of over 50% in size
Method in brief: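 Counter screen for cytotoxicity: VDR-bla cells at 2,000 cells/well, 16 h compound exposure, then CellTiter-Glo luminescence after the beta-lactamase measurement.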

[2] = qHTS assay to identify small molecule agonists of the NFkB signaling pathway - cell viability counter screen (AID 1159515; calls by dose curve; note: nearly all actives have a fitted effect of over 55% in size; note: potency is the fitted concentration of half-maximal effect)
Method in brief: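 Counter screen run alongside the NFkB-bla agonist assay: ME-180 reporter cells exposed to compounds for 5 hr, then lysed with CellTiter-Glo in the same wells. Luminescence, read after 30 min, reflects viable cells.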

[3] = qHTS assay to identify small molecule agonists of the endoplasmic reticulum stress response signaling pathway (AID 1159516; active = well fitted activation curve with a large enough effect in the signal ratio in the repeat runs, not every such curve was filed as active; the % refers to the signal ratio; note: potency is the fitted concentration of half-maximal effect)
Method in brief: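 For this screen, HeLa cells stably carrying beta-lactamase under the ER stress response element received test compounds, positive controls or DMSO for 5 hr at 37 C; B/G FRET substrate was then added and dual-wavelength emission recorded.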

[4] = qHTS assay to identify small molecule antagonists of the retinoid-related orphan receptor gamma (ROR-gamma) signaling pathway - cell viability counter screen (AID 1159520); note: nearly all actives have a fitted effect of over 50% in size; note: potency is the fitted concentration of half-maximal effect
Method in brief: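 Tet-on ROR gamma CHO cells were given compounds for 2 hr, then doxycycline hyclate at 1 uM final, and incubated 16 hr at 37 C. Viability was measured as ATP content by CellTiter-Glo luminescence.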

[5] = molecular target: Nuclear receptor ROR-gamma (Homo sapiens) (UniProt P51449); test: qHTS assay to identify small molecule antagonists of the retinoid-related orphan receptor gamma (ROR-gamma) signaling pathway (AID 1159521; note: nearly all actives have a fitted effect of over 50% in size; note: potency is the fitted concentration of half-maximal effect)
Method in brief: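 Inducible-expression reporter assay: doxycycline (1 uM final) switched on RORγ in CHO cells bearing a ROR response element-luciferase construct, with test compounds present from 2 h beforehand. Decreased luminescence after 16 h defined antagonist activity.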

[6] = molecular target: Retinoic acid receptor RXR-alpha (Homo sapiens) (UniProt P19793); test: qHTS assay to identify small molecule agonists of the RXR signaling pathway (AID 1159527; calls by dose curve; note: nearly all actives have a fitted effect of over 35% in size; note: potency is the fitted concentration of half-maximal effect)
Method in brief: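 Compounds in DMSO were added to RXR-alpha-UAS-bla HEK 293T cells kept in 2% charcoal-stripped serum, and incubated 16 hr at 37 C with 5% CO2. Reporter signal came from a 2 hr B/G FRET substrate step.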

[7] = qHTS assay to identify small molecule antagonists of the retinoid acid receptor (RAR) signaling pathway - cell viability counter screen (AID 1159551); note: nearly all actives have a fitted effect of over 35% in size; note: potency is the fitted concentration of half-maximal effect
Method in brief: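 Measured by luminescent ATP detection, viability reflects C3RL4 cells treated 6 h at 37 C with test chemicals in the presence of 1 uM (final) retinol.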

[8] = qHTS assay to identify small molecule antagonists of the retinoic acid receptor (RAR) signaling pathway (AID 1159552; note: nearly all actives have a fitted effect of over 50% in size)
Method in brief: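 Antagonism of retinol-induced RARE reporter activity was measured in C3RL4 cells. Exposure to compounds and 1 uM final retinol lasted 6 hr at 37 C, with luminescence as endpoint.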

[9] = qHTS assay to identify small molecule antagonists of the vitamin D receptor (VDR) signaling pathway - cell viability counter screen (AID 743225); note: nearly all actives have a fitted effect of over 50% in size; note: potency is the fitted concentration of half-maximal effect
Method in brief: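 Same-well multiplex: following 16 h treatment of HEK 293T cells carrying a UAS-driven beta-lactamase reporter with compound and agonist (3 nM final), and a 2 h FRET substrate step, CellTiter-Glo was added and luminescence read after 30 min.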

[10] = qHTS assay to identify small molecule agonists of the AP-1 signaling pathway - cell viability counter screen (AID 1159525; calls by dose curve; note: nearly all actives have a fitted effect of over 55% in size; note: potency is the fitted concentration of half-maximal effect)
Method in brief: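 Same-well cytotoxicity counter screen of the Tox21 10K library in ME-180 cells. The readout is ATP-dependent luminescence after 5 h compound treatment. Data are normalised to DMSO and tetra n-octyl ammonium bromide controls.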

[11] = qHTS assay to identify small molecule agonists of the AP-1 signaling pathway (AID 1159526; calls by dose curve)
[12] = qHTS assay to identify small molecule agonists of the RXR signaling pathway - cell viability counter screen (AID 1159529); note: nearly all actives have a fitted effect of over 50% in size; note: potency is the fitted concentration of half-maximal effect
Method in brief: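 Counter screen: CellTiter-Glo luminescence. Cells: RXR-alpha-UAS-bla HEK 293T. Medium: 2% charcoal-stripped FBS. Treatment: 16 h, 37 C. Reagent incubation: 30 min, RT.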

[13] = qHTS assay to identify small molecule antagonists of the estrogen related receptor (ERR) signaling pathway - cell viability counter screen (AID 1224818); note: series mostly up to about 46 µM
Method in brief: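 Compounds dissolved in DMSO were applied to ERR cells seeded at 2,000 per well 6 h earlier. Cell viability followed 17.5 h later via 30-min CellTiter-Fluor fluorescence.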

[14] = qHTS assay to identify small molecule antagonists of the estrogen related receptor signaling pathway with the pleiotropic PPARgamma coactivator (PGC) cell viability counter screen (AID 1224822; note: series mostly up to about 46 µM)
Method in brief: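 Counter screen for cell viability: PGC/ERR cells, 6 h pre-incubation after plating, 17.5 h compound exposure at 37 C, fluorescence from CellTiter-Fluor after 30 min.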

[15] = qHTS assay to identify small molecule agonists of the retinoic acid receptor (RAR) signaling pathway (AID 1159553); note: potency is the fitted concentration of half-maximal effect
Method in brief: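 6 hr compound exposure (DMSO vehicle) of overnight-plated C3RL4 RARE-luc cells at 37 C; luminescence quantified after 30 min RT with luciferase reagent.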

[16] = qHTS assay to identify small molecule agonists of the endoplasmic reticulum stress response signaling pathway - cell viability counter screen (AID 1159517; calls by dose curve; note: nearly all actives have a fitted effect of over 50% in size; note: potency is the fitted concentration of half-maximal effect)
Method in brief: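 Steps: seed 1,500 ESRE-bla HeLa cells per well; incubate overnight at 37 C, 5% CO2; add compounds in DMSO for 5 hr; run FRET substrate 2 hr RT; add CellTiter-Glo, wait 30 min, read luminescence.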

Measured: Potency

Sequence of Retinoic acid receptor RXR-alpha (Homo sapiens) (P19793 whole entry, looked up): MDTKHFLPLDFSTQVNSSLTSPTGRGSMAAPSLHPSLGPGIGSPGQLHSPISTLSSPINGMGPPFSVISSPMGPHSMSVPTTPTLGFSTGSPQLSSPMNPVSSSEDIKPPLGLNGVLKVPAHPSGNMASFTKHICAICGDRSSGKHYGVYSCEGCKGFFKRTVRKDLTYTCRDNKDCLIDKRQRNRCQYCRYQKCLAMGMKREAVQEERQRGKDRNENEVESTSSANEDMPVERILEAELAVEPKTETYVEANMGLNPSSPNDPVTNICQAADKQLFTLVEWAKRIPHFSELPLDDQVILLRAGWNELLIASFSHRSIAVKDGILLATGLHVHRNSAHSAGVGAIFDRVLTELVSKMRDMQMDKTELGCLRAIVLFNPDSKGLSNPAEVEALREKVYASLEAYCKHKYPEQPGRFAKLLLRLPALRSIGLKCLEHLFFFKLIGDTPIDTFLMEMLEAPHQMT

CCCCC/C=C\C/C=C\C/C=C\C/C=C\CCCC(=O)NCC(=O)O
inactive: [1] | [2] | [3] | [4] | [5] | [6] | [7] | [8]

CC(=O)[O-].CC(=O)[O-].O.O.[Zn+2]
not listed: [5] | [8] | [13] | [14] | [15] | [16]
inactive: all other assays above

COC(=O)c1cc(Oc2ccc(Cl)cc2Cl)ccc1[N+](=O)[O-]
active: [5] 54.5 µM
not listed: [4] | [6] | [13] | [14] | [15] | [16]
inactive: all other assays above

CCCCC(CC)COC(=O)c1ccccc1C(=O)OCC(CC)CCCC (centres undefined)
not listed: [5] | [6] | [8] | [9] | [15] | [16]
inactive: all other assays above

CCCCCCCc1ccc(O)cc1
active: [10] 54.9 µM | [15] 8.63 µM
inactive: [9] | [2] | [3] | [5] | [7] | [8]

CCOC(=O)Cc1ccccc1
inactive: [2] | [3] | [4] | [5] | [11] | [6] | [12] | [7] | [8]

O=[N+]([O-])c1ccc(CCl)cc1
not listed: [1] | [6] | [10] | [13] | [14] | [16]
inactive: all other assays above

CCCCCON=O
not listed: [8] | [10] | [13] | [14] | [16]
inactive: all other assays above

CCCCON=O
not listed: [5] | [9] | [13] | [14] | [15] | [16]
inactive: all other assays above

NC(=O)C(Cl)Cl
not listed: [5] | [13] | [14] | [16]
inactive: all other assays above

[Cl-].[Cl-].[Cl-].[Yb+3]
inactive: [2] | [3] | [4] | [10] | [11] | [7]

O=[N+]([O-])c1ccc(Cl)c(Cl)c1Cl
not listed: [4] | [11] | [13] | [14] | [15] | [16]
inactive: all other assays above

CCO/N=C(\CC)C1=C(O)CC(c2c(C)cc(C)cc2C)CC1=O (centres undefined)
inactive: [2] | [3] | [5] | [10] | [11] | [7] | [15] | [13] | [14]

C=Cc1cccc(CCl)c1
inactive: [1] | [9] | [2] | [3] | [5] | [10] | [11] | [12] | [7]

COc1nc(C)nc(NC(=O)NS(=O)(=O)c2ccccc2Cl)n1
not listed: [10] | [13] | [14] | [16]
inactive: all other assays above

COc1ccc2c3c1O[C@H]1[C@H](O)CC[C@H]4[C@@H](C2)N(C)CC[C@@]341
not listed: [4] | [13] | [14] | [15] | [16]
inactive: all other assays above

CCCCn1cc[n+](C)c1.[Cl][Fe-]([Cl])([Cl])[Cl]
inactive: [1] | [9] | [2] | [3] | [4] | [11] | [6] | [12] | [7]

CN(C)CCc1c[nH]c2ccccc12
not listed: [4] | [6] | [11] | [13] | [14] | [16]
inactive: all other assays above

CN=C=O
inactive: [9] | [2] | [3] | [5] | [10] | [11] | [12] | [7]

CCCCC(CC)COC(=O)OOC(C)(C)C (centres undefined)
not listed: [1] | [10] | [13] | [14] | [15] | [16]
inactive: all other assays above

c1cc[n+]2c(c1)-c1cccc[n+]1CC2
not listed: [5] | [8] | [13] | [14] | [15] | [16]
inactive: all other assays above

S=C=Nc1ccccc1
active: [15] 70.8 µM
not listed: [1] | [10] | [13] | [14] | [16]
inactive: all other assays above

COc1c2c(cc3c1OCO3)CCN(C)C2
not listed: [8] | [10] | [11] | [13] | [14] | [16]
inactive: all other assays above

ClC1(Cl)C2(Cl)C3(Cl)C4(Cl)C(Cl)(Cl)C5(Cl)C3(Cl)C1(Cl)C5(Cl)C24Cl (centres undefined)
not listed: [5] | [13] | [14] | [16]
inactive: all other assays above

c1csc(-c2ccc(-c3cccs3)s2)c1
active: [3] 49 µM | [6] 21.9 µM | [15] 1.72 µM
not listed: [5] | [11] | [13] | [14] | [16]
inactive: all other assays above

CSC1=N[C@@](C)(c2ccccc2)C(=O)N1Nc1ccccc1
active: [5] 10.9 µM
inactive: [2] | [3] | [10] | [11] | [6] | [12] | [7]

Cc1c([N+](=O)[O-])c(C)c([N+](=O)[O-])c(C(C)(C)C)c1[N+](=O)[O-]
active: [6] 12.3 µM
inactive: [1] | [2] | [3] | [4] | [10] | [11] | [7] | [8]

[Cl-].[Cl-].[Sn+2]
not listed: [5] | [8] | [13] | [14] | [15] | [16]
inactive: all other assays above

Nc1c(Cl)c(Cl)c(Cl)c(Cl)c1Cl
not listed: [1] | [6] | [10] | [11] | [16]
inactive: all other assays above

CCN(CC)C(=O)N[C@@H]1C=C2c3cccc4[nH]cc(c34)C[C@@H]2N(C)C1
not listed: [5] | [13] | [14] | [16]
inactive: all other assays above

CC(Cc1ccc2c(c1)OCO2)NO (centres undefined)
not listed: [5] | [13] | [14] | [16]
inactive: all other assays above

CC1(C)C(C=C(Cl)Cl)C1C(=O)OC(C#N)c1ccc(F)c(Oc2ccccc2)c1 (centres undefined)
inactive: [1] | [2] | [3] | [4] | [12] | [7] | [8] | [15]

CCC(C)Br (centres undefined)
not listed: [4] | [8] | [13] | [14] | [15] | [16]
inactive: all other assays above

CCCN
not listed: [1] | [5] | [6] | [13] | [14] | [16]
inactive: all other assays above

CCn1cc[n+](C)c1 (tested in a mixture with another compound)
not listed: [5] | [8] | [13] | [14] | [15] | [16]
inactive: all other assays above

CCCCN(CCCC)C(=S)[S-].CCCCN(CCCC)C(=S)[S-].[Ni+2]
not listed: [1] | [5] | [13] | [14] | [15] | [16]
inactive: all other assays above

COP(=S)(OC)Oc1ccc([N+](=O)[O-])c(C)c1
not listed: [3] | [8] | [13] | [14] | [15]
inactive: all other assays above

[O]=[Cr](=[O])([OH])[O][Cr](=[O])(=[O])[OH]
inactive: [11] | [15]
active: [9] 19.7 µM and 21.8 µM | [2] 30.8 µM | [16] 22.1 µM and 34.6 µM | [4] 5.5 µM and 2.43 µM | [5] 4.9 µM and 4.32 µM | [10] 24.8 µM | [12] 0.0027 µM | [7] 17.4 µM and 27.3 µM

CCOP(=O)(OCC)Oc1cc(C)nc(C(C)C)n1
not listed: [3] | [8] | [13] | [14] | [15]
inactive: all other assays above

S=C=NCCc1ccccc1
inactive: [1] | [2] | [3] | [10] | [12] | [7] | [8]

O.O.O.O=C([O-])[C@H]([O-])[C@@H]([O-])C(=O)[O-].O=C([O-])[C@H]([O-])[C@@H]([O-])C(=O)[O-].[K+].[K+].[Sb+3].[Sb+3]
active: [5] 1.94 µM
inactive: [1] | [9] | [2] | [3] | [7]

CC(=O)[O-].CC(=O)[O-].[Co+2]
inactive: [1] | [9] | [2] | [3] | [10] | [11] | [12] | [7]

Source: PubChem BioAssay (Tox21)
